Experiment [1] is described as follows: Nuclear factor erythroid 2-related factor 2/antioxidant responsive element (Nrf2/ARE) small molecule agonists: qHTS cell viability counter screen in human keratinocytes (AID 1919968; active = well fitted curve in the direction sought with a large enough effect in the repeat runs; an effect the other way counts as inactive or inconclusive; also: nearly all actives have a fitted effect of over 55% in size). In outline:
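KeratinoSens cells (HaCaT keratinocytes stably carrying an ARE-luciferase reporter) were seeded at 1,500 cells/well and rested 5 h at 37 C/5% CO2. They were then exposed to compounds in DMSO for 23 h. Viability was read by CellTiter-Fluor fluorescence after 1 h.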

Experiment [2] has as its target Gonadotropin-releasing hormone receptor (Homo sapiens) (UniProt P30968). As to the kind of experiment: Human gonadotropin-releasing hormone receptor (GnRHR) small molecule agonists, calcium flux assay in GnRHR-HEK293 cells (AID 1920063). Also: nearly all actives have a fitted effect of over 35% in size. In outline: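 HEK293 cells stably expressing human GnRHR were plated 18 h at 37 °C, loaded with calcium dye 1 h at 37 °C, then given compound in agonist mode; fluorescence (Ex/Em 480/540) read kinetically for 3 min at 1 s intervals.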
For orientation: A change in cytosolic calcium serves as a functional read-out for many receptors and channels.

Experiment [3] has as its target KiSS-1 receptor (Homo sapiens) (UniProt Q969F8). As to the kind of experiment: Human kisspeptin (KISS1R) small molecule agonists, calcium flux assay in KISS1R-HEK293 cells (AID 1920064; active = well fitted curve in the direction sought with a large enough effect in the repeat runs; an effect the other way counts as inactive or inconclusive). In a few lines:
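HEK293 cells stably expressing human KISS1R were plated 18 h at 37 °C, loaded with calcium dye for 1 h at 37 °C, then given compound by pin tool. Fluorescence (Ex/Em 480/540) was read kinetically for 3 min.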

Experiment [4] is described as follows: G protein-coupled receptor (GPCR) small molecule agonists, calcium flux assay: HEK293 wild type cell line counter screen (AID 1920065). In outline: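 Cells were plated and cultured 18 h at 37 C/5% CO2, then loaded with calcium dye for 1 h at 37 C. Compounds in DMSO were pin-transferred in agonist mode, and fluorescence (Ex/Em 480/540) was read kinetically for 3 min at 1 s intervals.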

Experiment [5] is described as follows: p53 small molecule agonists, cell-based qHTS assay with human liver microsomes: qHTS cell viability counter screen (AID 1963579). Also: nearly all actives have a fitted effect of over 45% in size. In outline:
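Metabolic activation used human liver microsomes and NADPH, both 0.5 mg/mL final, over 16 hours at 37 C on p53RE-bla cells (4,000/well). Cytotoxicity measured by CellTiter-Glo luminescence, 30 min at room temperature.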
On the technique in general: Quantitative high-throughput screening tests each substance at several concentrations.

Experiment [6] can be described thus: p53 small molecule agonists, cell-based qHTS assay with rat liver microsomes: qHTS cell viability counter screen (AID 1963580). Also: nearly all actives have a fitted effect of over 45% in size. In outline:
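HCT-116 p53RE-bla, 4,000 cells/well, 5 h pre-incubation; cpd + rat liver microsomes 0.5 mg/mL + NADPH 0.5 mg/mL (final); 16 h, 37 C; CellTiter-Glo, 30 min RT; luminescence.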

Experiment [7] can be described thus: p53 small molecule agonists, cell-based qHTS assay: qHTS cell viability counter screen (AID 1963581). Also: nearly all actives have a fitted effect of over 45% in size. In a few lines: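 p53RE-bla HCT-116 cells were exposed to compounds for 16 h at 37 C; after the beta-lactamase FRET read in the same wells, CellTiter-Glo was added and luminescence (intracellular ATP) read after 30 min at room temperature.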
Experiment [8] deals with 5-hydroxytryptamine receptor 2A (Homo sapiens) (UniProt P28223). The experiment in a line: 5-hydroxytryptamine receptor 2A (HTR2A) small molecule agonists, cell-based qHTS assay (AID 1963587). Also: nearly all actives have a fitted effect of over 30% in size. In outline: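 Kinetic calcium-flux fluorescence (2 min, 1 sec intervals) after compound addition in agonist mode. HTR2A-CHO cells were cultured 18 h, then dye-loaded 1 h at 37 C.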
5-hydroxytryptamine receptor 2A (Homo sapiens), sequence (P28223 whole entry, looked up): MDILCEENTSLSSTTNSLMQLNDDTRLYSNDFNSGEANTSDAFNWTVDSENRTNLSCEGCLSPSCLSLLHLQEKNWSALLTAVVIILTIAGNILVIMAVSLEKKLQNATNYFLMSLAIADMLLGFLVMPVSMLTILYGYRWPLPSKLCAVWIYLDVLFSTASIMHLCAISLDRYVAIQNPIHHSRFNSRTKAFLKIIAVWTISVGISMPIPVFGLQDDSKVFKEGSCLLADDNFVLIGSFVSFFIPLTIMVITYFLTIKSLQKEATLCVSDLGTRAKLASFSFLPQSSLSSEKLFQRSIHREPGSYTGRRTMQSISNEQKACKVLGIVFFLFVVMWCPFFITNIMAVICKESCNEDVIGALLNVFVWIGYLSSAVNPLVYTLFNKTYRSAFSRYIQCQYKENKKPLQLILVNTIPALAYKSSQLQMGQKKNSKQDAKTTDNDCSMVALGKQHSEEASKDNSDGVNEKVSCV

Experiment [9] addresses Muscarinic acetylcholine receptor M1 (Homo sapiens) (UniProt P11229). The experiment in a line: Cholinergic receptor muscarinic 1 (CHRM1) small molecule antagonists, cell-based qHTS assay (AID 1963588). Also: nearly all actives have a fitted effect of over 40% in size. In a few lines: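 CHRM1-CHO calcium-flux assay, antagonist mode. Cells were seeded 18 h, dye-loaded 1 h at 37 C and given compound for 5 min at RT, then acetylcholine was added at 50nM. FDSS fluorescence was read 3 min; 15 concentrations, three runs.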

Experiment [10] shares this target. The experiment in a line: Cholinergic receptor muscarinic 1 (CHRM1) small molecule agonists, cell-based qHTS assay (AID 1963589). Also: nearly all actives have a fitted effect of over 35% in size. In outline:
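CHO cells stably expressing human CHRM1, seeded 18 h at 37 C/5% CO2, dye-loaded 1 h at 37 C, then given compound in agonist mode; intracellular calcium fluorescence read kinetically at 1 s intervals. Fifteen concentrations, three independent runs.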

Experiment [11] in a line: cAMP Responsive Elements (CRE) small molecule agonists, cell-based qHTS assay (AID 1963590). In outline: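 CRE-bla HEK 293T cells in DMEM with 10% dialyzed FBS, NEAA, pyruvate and 25 mM HEPES were plated 18 h at 37 C/5% CO2, then exposed to compounds in DMSO for 3 h before LiveBLAzer B/G FRET substrate addition.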
Experiment [12] can be described thus: cAMP Responsive Elements (CRE) small molecule antagonists, cell-based qHTS assay (AID 1963591; active = well fitted inhibition curve with a large enough effect in the signal ratio in the repeat runs, not every such curve was filed as active; the % refers to the signal ratio). In outline: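 CRE-bla HEK293T cells were plated 18 h at 37 °C/5% CO2, pinned with compound in DMSO, then stimulated with NKH477 at 0.25 uM final for 3 h. LiveBLAzer B/G FRET substrate was added and plates incubated 2 h at room temperature.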
For experiment [13], the target named is Beta-2 adrenergic receptor (Homo sapiens) (UniProt P07550). The experiment in a line: Adrenergic beta2 receptor (ADRB2) small molecule antagonists, cell-based qHTS assay (AID 1963592). Also: series mostly up to about 92 µM; nearly all actives have a fitted effect of over 50% in size. In a few lines: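 Cells (CHO, stable ADRB2 overexpression) incubated 18-20hr at 37C; compounds added from DMSO; agonist mix (1nM isoproterenol, 100uM IBMX, 25uM Ro-20-1724) added; 0.5hr RT; d2-cAMP and anti-cAMP-cryptate added; 1hr RT; 665/615 nm read.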
Beta-2 adrenergic receptor (Homo sapiens), sequence (P07550 whole entry, looked up): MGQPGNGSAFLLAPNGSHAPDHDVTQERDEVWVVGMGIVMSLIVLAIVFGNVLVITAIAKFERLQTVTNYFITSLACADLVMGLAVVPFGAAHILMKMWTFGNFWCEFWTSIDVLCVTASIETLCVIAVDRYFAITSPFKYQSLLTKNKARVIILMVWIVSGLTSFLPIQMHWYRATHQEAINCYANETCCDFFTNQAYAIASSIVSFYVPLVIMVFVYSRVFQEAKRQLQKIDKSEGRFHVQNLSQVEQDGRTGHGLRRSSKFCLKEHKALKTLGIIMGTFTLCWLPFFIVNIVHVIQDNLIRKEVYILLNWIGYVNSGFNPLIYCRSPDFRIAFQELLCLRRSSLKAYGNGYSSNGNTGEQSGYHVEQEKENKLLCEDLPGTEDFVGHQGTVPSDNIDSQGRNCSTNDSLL

Experiment [14] deals with D(2) dopamine receptor (Homo sapiens) (UniProt P14416). As to the kind of experiment: Dopamine D2 receptor (DRD2) small molecule antagonists, cell-based qHTS assay (AID 1963595; active = well fitted inhibition curve with a large enough effect in the signal ratio in the repeat runs, with a control signal flat; the % refers to the signal ratio). In a few lines: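 Stable D2 receptor HEK293 line, 24 h after seeding. Compound preincubated 10 min, then quinpirole (12 nM) with forskolin analogue NKH477 (200 nM), 30 min, room temperature. Detection by time-resolved FRET of cAMP.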
D(2) dopamine receptor (Homo sapiens), sequence (P14416 whole entry, looked up): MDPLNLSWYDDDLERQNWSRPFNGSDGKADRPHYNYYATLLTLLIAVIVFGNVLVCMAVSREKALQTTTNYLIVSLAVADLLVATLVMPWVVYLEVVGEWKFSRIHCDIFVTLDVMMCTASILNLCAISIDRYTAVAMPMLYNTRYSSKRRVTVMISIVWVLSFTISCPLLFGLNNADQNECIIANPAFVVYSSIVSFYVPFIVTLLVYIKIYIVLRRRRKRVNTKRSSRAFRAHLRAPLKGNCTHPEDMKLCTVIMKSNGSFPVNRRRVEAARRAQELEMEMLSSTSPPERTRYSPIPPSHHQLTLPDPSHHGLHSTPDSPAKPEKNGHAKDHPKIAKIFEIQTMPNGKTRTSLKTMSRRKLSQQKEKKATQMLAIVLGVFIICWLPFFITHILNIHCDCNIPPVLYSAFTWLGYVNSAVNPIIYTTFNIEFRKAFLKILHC

Experiment [15] in a line: p53 small molecule agonists, cell-based qHTS assay with human liver microsomes (AID 1963577). Also: potency is read from the fitted curve at half-maximal effect.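 As to activation: p53 response element beta-lactamase reporter cells with liver microsomes plus NADPH.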 In outline: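 With metabolic activation: human liver microsomes (0.5 mg/mL final) plus NADPH (0.5 mg/mL final) added alongside compounds to p53RE-bla cells; 16 h 37 C exposure; beta-lactamase read by LiveBLAzer fluorescence.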
The target of experiment [16] is D(2) dopamine receptor (Homo sapiens) (UniProt P14416). As to the kind of experiment: Dopamine D2 receptor (DRD2) small molecule agonists, cell-based qHTS assay (AID 1963594). Also: nearly all actives have a fitted effect of over 35% in size. In a few lines:
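cAMP accumulation in DRD2-HEK293 cells measured by HTRF after 1 h detection; compounds added 10 min before NKH477 (200nM […]) forskolin-analogue stimulation, 30 min at room temperature, with Ro20-1724 present at 0.1 mM final.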

Experiment [17] is described as follows: p53 small molecule agonists, cell-based qHTS assay with rat liver microsomes (AID 1963578). In a few lines:
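Metabolic activation by rat liver microsomes and NADPH, each 0.5 mg/mL final, added right after compounds to p53RE-bla reporter cells (4,000/well, plated 5 h earlier). 16 h at 37 C, then LiveBLAzer substrate for 2 h at room temperature in the dark; fluorescence read-out.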

Experiment [18] deals with 5-hydroxytryptamine receptor 2A (Homo sapiens) (UniProt P28223). As to the kind of experiment: 5-hydroxytryptamine receptor 2A (HTR2A) small molecule antagonists, cell-based qHTS assay (AID 1963586). Also: nearly all actives have a fitted effect of over 45% in size. In outline:
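Antagonist-mode intracellular calcium assay: DOI (4 nM) added after 5 min compound pre-incubation at room temperature to dye-loaded HTR2A-CHO cells. Fluorescence followed for 3 min, sampled every second.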

A short description of experiment [19]: p53 small molecule agonists, cell-based qHTS assay (AID 1963582; active = well fitted activation curve with a large enough effect in the signal ratio in the repeat runs, not every such curve was filed as active; the % refers to the signal ratio; also: potency is read from the fitted curve at half-maximal effect). In outline:
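p53RE-bla beta-lactamase reporter cells rested 5 h at 37 C/5% CO2, then received compounds in DMSO by pin transfer and were incubated 16 h at 37 C. LiveBLAzer B/G FRET substrate was loaded for 2 h at room temperature before fluorescence reading.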

The structures appear in SMILES notation. Unmarked numbers belong to inactive results. Records with an inconclusive call do not appear. Activity calls are given as the source filed them. Unless noted, calls follow the shape of the full dose curve.

Gonadotropin-releasing hormone receptor (Homo sapiens), sequence (P30968 whole entry, looked up): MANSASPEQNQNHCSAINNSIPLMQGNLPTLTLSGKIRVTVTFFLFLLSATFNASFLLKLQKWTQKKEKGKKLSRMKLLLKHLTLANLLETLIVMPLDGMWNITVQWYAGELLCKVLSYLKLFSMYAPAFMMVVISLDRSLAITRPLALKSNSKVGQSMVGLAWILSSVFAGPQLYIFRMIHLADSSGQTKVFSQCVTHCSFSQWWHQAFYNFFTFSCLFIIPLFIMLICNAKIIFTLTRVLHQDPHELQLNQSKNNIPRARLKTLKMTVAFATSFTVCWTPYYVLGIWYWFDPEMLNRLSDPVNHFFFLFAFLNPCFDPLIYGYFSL
KiSS-1 receptor (Homo sapiens), sequence (Q969F8 whole entry, looked up): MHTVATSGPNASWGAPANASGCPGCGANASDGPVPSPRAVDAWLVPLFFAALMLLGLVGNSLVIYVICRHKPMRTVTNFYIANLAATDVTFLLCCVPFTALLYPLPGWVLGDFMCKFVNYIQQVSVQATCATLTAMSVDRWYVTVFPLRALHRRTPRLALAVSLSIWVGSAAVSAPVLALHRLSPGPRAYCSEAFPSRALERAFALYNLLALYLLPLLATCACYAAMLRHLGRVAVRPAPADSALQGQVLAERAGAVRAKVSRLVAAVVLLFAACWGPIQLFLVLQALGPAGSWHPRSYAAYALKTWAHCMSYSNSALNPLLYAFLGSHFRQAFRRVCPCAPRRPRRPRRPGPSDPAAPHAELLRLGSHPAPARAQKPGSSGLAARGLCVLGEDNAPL
Muscarinic acetylcholine receptor M1 (Homo sapiens), sequence (P11229 whole entry, looked up): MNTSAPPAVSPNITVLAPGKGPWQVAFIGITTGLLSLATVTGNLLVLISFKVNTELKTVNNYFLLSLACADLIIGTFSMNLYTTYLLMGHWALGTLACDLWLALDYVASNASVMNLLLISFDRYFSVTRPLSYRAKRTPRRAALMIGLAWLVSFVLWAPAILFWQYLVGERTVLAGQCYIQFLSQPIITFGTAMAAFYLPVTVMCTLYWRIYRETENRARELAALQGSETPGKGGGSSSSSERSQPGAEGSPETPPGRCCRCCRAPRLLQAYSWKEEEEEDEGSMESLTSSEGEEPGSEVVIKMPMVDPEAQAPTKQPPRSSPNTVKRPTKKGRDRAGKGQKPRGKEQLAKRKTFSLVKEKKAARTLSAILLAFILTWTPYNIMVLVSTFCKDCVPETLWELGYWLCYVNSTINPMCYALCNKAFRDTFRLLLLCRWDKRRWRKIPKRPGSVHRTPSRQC

With `C[C@@H](N)[C@@H](O)c1ccccc1`, the Potency entry in experiment [1], in [2], in [3], in [4], in [5] and in experiment [6] was “inactive” throughout. The Potency entry in experiment [7], in experiment [8], in experiment [9], in experiment [10], in experiment [11] and in experiment [12] was “inactive” throughout. The Potency entry in [13] and in experiment [14] was “inactive” throughout.
As to `CCOP(=O)(OCC)O/C(=C/Cl)c1ccc(Cl)cc1Cl`, the Potency result in [1], in experiment [3], in experiment [4], in experiment [5], in [6] and in experiment [8] was “inactive” throughout. The Potency entry in [9], in [10], in [13], in experiment [16] and in experiment [14] was “inactive” throughout. For the same compound, in experiment [15], the Potency is 2.57 µM (active).
Take `O=C1CCCCC1Cl` (stereo not drawn): the Potency entry in experiment [1], in experiment [2], in [4], in experiment [15], in experiment [17] and in experiment [5] was “inactive” in each case. In addition, the Potency result in experiment [6], in experiment [7], in experiment [18], in experiment [8], in [9] and in experiment [10] was “inactive” throughout. For the same compound, the Potency entry in experiment [11], in [12], in [13] and in experiment [14] was “inactive” throughout.
In the case of `C=CCN1CC[C@]23c4c5ccc(O)c4O[C@H]2C(=O)CC[C@@]3(O)[C@H]1C5`, the Potency result in [1], in experiment [3], in experiment [4], in [5], in experiment [6] and in [7] was “inactive” each time. In addition, the Potency result in experiment [12], in experiment [13], in [16] and in experiment [14] was “inactive” each time.
Turning to `[Cl-].[Cl-].[Sn+2]`, the Potency result in [1], in experiment [2], in [3], in [5], in experiment [6] and in experiment [7] was “inactive” in each case. Further, the Potency entry in experiment [18], in experiment [8], in experiment [9], in [10], in [11] and in experiment [12] was “inactive” each time. For the same compound, the Potency result in [13], in experiment [16] and in [14] was “inactive” each time.
Consider `COP(=S)(NC(C)C)Oc1ccc(C)cc1[N+](=O)[O-]` (stereo not drawn), for which the Potency result in [1], in experiment [2], in experiment [3], in experiment [5], in experiment [6] and in [7] was “inactive” in each case. Further, the Potency entry in experiment [18], in experiment [8], in [9], in [10], in experiment [12] and in [16] was “inactive” in each case.
Consider `N#C/C=C/C#N`, for which the Potency result in experiment [1], in experiment [2], in experiment [4], in [15], in experiment [5] and in [6] was “inactive” in each case. The Potency result in [18], in experiment [8], in experiment [9], in experiment [10], in [11] and in experiment [13] was “inactive” in each case. In addition, the Potency entry in experiment [16] and in [14] was “inactive” in each case. For the same compound, in experiment [19], the Potency is 30.2 µM (active).
`CC(=O)[O-].CC(=O)[O-].O.O.O.[Pb+2]`: the Potency entry in experiment [1], in [3], in [4], in experiment [5], in experiment [7] and in experiment [8] was “inactive” in each case. For the same compound, the Potency result in [9], in [10], in experiment [11], in experiment [12], in [13] and in experiment [16] was “inactive” each time.
Regarding `C=CC(=O)OCCCCO`, the Potency entry in experiment [1], in [2], in [4], in experiment [5], in [7] and in [18] was “inactive” in each case. Further, the Potency entry in experiment [8], in experiment [9], in experiment [10], in [13], in experiment [16] and in experiment [14] was “inactive” throughout.

Values taken from PubChem BioAssay (Tox21).
